Results: PubChem BioAssay (NCATS)
Values joined by “and” are separate entries in the source; they are usually repeats but may differ in a detail not shown here. Equal values may be shown once. Records with an inconclusive call do not appear. Active and inactive are the calls of the source. Unless noted, calls follow the shape of the full dose curve.

Experiments:
[1] = target: Cytochrome P450 3A4 (Homo sapiens) (UniProt P08684); experiment: qHTS Assay for Activators of Cytochrome P450 3A4 (AID 885; active = well fitted curve in the direction sought with a large enough effect; an effect the other way counts as inactive or inconclusive; also: nearly all actives have a fitted effect of over 65% in size)
Method in brief: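 CYP3A4 activity: Luciferin-PPXE O-dealkylation, 25uM substrate, 200mM KPO4, RT throughout. Read-out is luciferase luminescence; higher values reflect activation.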

[2] = target: DNA dC->dU-editing enzyme APOBEC-3G (Homo sapiens) (UniProt Q9HC16); experiment: qHTS for inhibitors of Vif-A3G interactions: Validation (AID 588379; active = well fitted curve in the direction sought with a large enough effect; an effect the other way counts as inactive or inconclusive; also: 0% is about no effect)
Method in brief: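 Yellow fluorescence (Ex 488, Em 500-530) of Vif-coexpressing HeLa A3G-eYFP cells, scanned by Acumen cytometer, reports blocked A3G degradation. Cells plated at 700/well overnight at 37 deg C before compound addition, then a further overnight compound incubation at 37 deg C.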

[3] = target: Cytochrome P450 3A4 (Homo sapiens) (UniProt P08684); experiment: qHTS Assay for Inhibitors and Substrates of Cytochrome P450 3A4 (AID 884; active = well fitted curve in the direction sought with a large enough effect; an effect the other way counts as inactive or inconclusive; also: nearly all actives have a fitted effect of over 50% in size; also: potency is read from the fitted curve at half-maximal effect)
Method in brief: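 Luminescent readout of luciferin produced by CYP3A4 (20 nM) dealkylation of Luciferin-PPXE, 25 uM (its KM). NADPH-driven reaction ran 60 min at RT after 10 min compound preincubation; data scaled to 57 uM ketoconazole as 100% inhibition.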

[4] = target: Androgen receptor (Homo sapiens) (UniProt P10275); experiment: qHTS assay for small molecule agonists of androgen receptor signaling (AID 588515; active = well fitted curve in the direction sought with a large enough effect in the signal ratio, with a control signal flat; the % refers to the signal ratio; also: % is scaled to controls: 0 for no effect and ±100 for the full control effect); conditions: AR-UAS-bla HEK293, beta-lactamase ratio, agonist 16 h; stronger effect = higher value
Method in brief: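 Stimulation of an AR-responsive β-lactamase reporter in GripTite HEK293 cells was measured after 16 h compound exposure at 37 °C, via CCF4 fluorescence after 2 h RT. EC50 from Hill fits, normalized to R1881 at 30 nM.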

[5] = target: Bile acid receptor (Homo sapiens) (UniProt Q96RI1); experiment: qHTS assay for small molecule antagonists of farnesoid X receptor signaling (AID 588526); also: % is scaled to controls: 0 for no effect and ±100 for the full control effect
Method in brief: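 Concentration-response titrations were fitted to the Hill equation for half-maximal inhibition and maximal response, with data normalised to 50 uM chenodeoxycholic acid and DMSO control wells. Cells: FXR-UAS-bla HEK293T, dialyzed FBS.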

[6] = target: Bile acid receptor (Homo sapiens) (UniProt Q96RI1); experiment: qHTS assay for small molecule agonists of farnesoid X receptor signaling (AID 588527); conditions: HEK293T FXR-UAS-bla, beta-lactamase ratio, 16 h; activation: stronger effect = higher value;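 also: series mostly up to about 77 µM; 0% = vehicle basal and 100% = reference agonist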
Method in brief: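 FXR-UAS-bla HEK293T, 10% dialyzed FBS; cpds up to 92 uM titration, 16 h 37 C; CCF4 dye 2 h RT; fluorescence. Normalized to chenodeoxycholic acid 100 uM (100%) and DMSO (0%); Hill fit gives EC50, efficacy.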

[7] = target: Glucocorticoid receptor (Homo sapiens) (UniProt P04150); experiment: qHTS assay for small molecule agonists of glucocorticoid receptor signaling (AID 588532; active = well fitted curve in the direction sought with a large enough effect in the signal ratio, with a control signal flat; the % refers to the signal ratio;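 also: 100% = dexamethasone at 0.1 µM and 0% = DMSO only wells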); conditions: HeLa MMTV-bla, beta-lactamase ratio, agonist, 18 h; activation: stronger effect = higher value, percent of dexamethasone control, DMSO zero
Method in brief: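 MMTV-bla HeLa, beta-lactamase reporter; medium with 1% charcoal/dextran-stripped FBS; cpds up to 92 uM, 18 h, 37 C; CCF4 readout 460/530 nm; Hill fit → EC50, efficacy vs 0.1 uM dexamethasone = 100%.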

[8] = target: Glucocorticoid receptor (Homo sapiens) (UniProt P04150); experiment: qHTS assay for small molecule antagonists of glucocorticoid receptor signaling (AID 588533; active = well fitted inhibition curve with a large enough effect in the signal ratio, with a control signal flat, not every such curve was filed as active; the % refers to the signal ratio;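 also: cells stimulated with 2 nM dexamethasone as agonist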; also: potency is read from the fitted curve at half-maximal effect)
Method in brief: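 Antagonist-mode qHTS: compound titrations added to GRE-bla HeLa cells, then dexamethasone 2 nM final; 18 h, 37 C. CCF4 FRET fluorescence normalized to dexamethasone and DMSO; IC50 from Hill fit.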

[9] = target: Peroxisome proliferator-activated receptor delta (Homo sapiens) (UniProt Q03181); experiment: qHTS assay for small molecule antagonists of peroxisome proliferator-activated receptor delta signaling (AID 588535; active = well fitted inhibition curve with a large enough effect in the signal ratio, with a control signal flat, not every such curve was filed as active; the % refers to the signal ratio)
Method in brief: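 Compounds tested in titration on PPAR-delta-UAS-bla HEK293T cells grown in charcoal/dextran-stripped serum (2%); beta-lactamase activity read via CCF4 emission at 460 and 530 nm.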

[10] = target: Vitamin D3 receptor (Homo sapiens) (UniProt P11473); experiment: qHTS assay for small molecule agonists of vitamin D receptor signaling (AID 588543);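 also: 0% = DMSO basal and 100% = reference agonist control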
Method in brief: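 Measured: β-lactamase reporter activity (CCF4, 405 nm excitation, 460/530 nm emission) in HEK293T VDR-UAS-bla cells after 16 h compound exposure at 37 °C. Normalization against 50 nM 1α,25-dihydroxyvitamin D3 and DMSO; Hill-fit EC50.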

[11] = qHTS assay for small molecule agonists of retinoid X receptor alpha signaling (AID 588544); conditions: HEK293T RXRa-UAS-bla, beta-lactamase reporter, 18 h; 530 nm emission
[12] = qHTS assay for small molecule agonists of the antioxidant response element (ARE) signaling pathway (AID 651741; active = well fitted activation curve with a large enough effect in the signal ratio; the % refers to the signal ratio; also: potency is read from the fitted curve at half-maximal effect; as to activation: % of control where 0% means no effect)
Method in brief: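 Beta-lactamase reporter expression driven by the antioxidant response element in HepG2 cells was detected by fluorescence with LiveBLAzer B/G FRET substrate (2 h, room temperature) following 16 h compound treatment at 37 C.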

[13] = qHTS assay for small molecule activators of the nuclear factor-kappa B (NF-kB) signaling pathway (AID 651749; active = well fitted activation curve with a large enough effect in the signal ratio; the % refers to the signal ratio; also: series mostly up to about 77 µM; % of control where 0% means no effect); conditions: NF-kB-bla ME-180 cells, beta-lactamase FRET ratio, 16 h; activation: stronger effect = higher value
Method in brief: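 Beta-lactamase reporter expression, controlled by NF-kB response elements in ME-180 cells, was quantified fluorometrically via FRET disruption; cells at 2,000/well had been incubated with 23 nL test compound for 16 hr.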

[14] = qHTS assay for small molecule activators of the human pregnane X receptor (PXR) signaling pathway (AID 720659; call rule not given here; also: 0% is about no effect)
[15] = target: Androgen receptor (Homo sapiens) (UniProt P10275); experiment: qHTS assay for small molecule antagonists of androgen receptor signaling (AID 588516; active = well fitted curve in the direction sought with a large enough effect in the signal ratio, with a control signal flat, not every such curve was filed as active; the % refers to the signal ratio; also: % is scaled to controls: 0 for no effect and ±100 for the full control effect)
Method in brief: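 Compounds tested in titration against 10 nM R1881 in AR-responsive bla reporter HEK 293 cells; CCF4 fluorescence (460/530 nm) after 16 h exposure gave IC50 and efficacy.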

[16] = Cell Viability - LYMP2-001 (AID 921; active = well fitted curve in the direction sought with a large enough effect; an effect the other way counts as inactive or inconclusive;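 also: potency is read from the fitted curve at half-maximal effect; cells exposed to compound for 24 h at 37 °C; nearly all actives have a fitted effect of over 70% in size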)
Method in brief: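 A lymphoblastoid cell line of human origin was treated with library compounds across a concentration series for 24 hours, and viable cell number was estimated from ATP-driven luciferase light output. Hill modeling gave AC50.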

[17] = MultiTox-Fluor Cytotoxicity Assay - LYMP1-002 - Live Cells (AID 955; active = well fitted curve in the direction sought with a large enough effect; an effect the other way counts as inactive or inconclusive;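 also: potency is read from the fitted curve at half-maximal effect; cells exposed to compound for 16 hours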)
Method in brief: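 LYMP1-002 lymphoblastoid cells; 2500 cells/well; 16 hr compound exposure, 37 C; MultiTox-Fluor reagent 60 min RT; live-cell fluorescence Ex/Em=405/510; qHTS concentration-response, Hill-equation AC50; tetraoctylammonium bromide positive control.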

[18] = MultiTox-Fluor Cytotoxicity Assay - LYMP1-002 - Dead Cells (AID 960; active = well fitted curve in the direction sought with a large enough effect; an effect the other way counts as inactive or inconclusive; also: potency is read from the fitted curve at half-maximal effect; nearly all actives have a fitted effect of over 60% in size)
Method in brief: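 Readout: fluorescence at 485/520 from cell-impermeant bis-AAF-R110 cleaved by proteases leaking from damaged cells. LYMP1-002 lymphoblastoid line, 16 hr compound treatment at 37 C, concentration-response in qHTS format; Hill-equation AC50 values.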

[19] = MultiTox-Fluor Cytotoxicity Assay - LYMP1-003 - Dead Cells (AID 961; active = well fitted curve in the direction sought with a large enough effect; an effect the other way counts as inactive or inconclusive; also: potency is read from the fitted curve at half-maximal effect; nearly all actives have a fitted effect of over 70% in size)
Method in brief: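 Human lymphoblastoid LYMP1-003 cells (2500/well) were treated with compounds for 16 hr at 37 C in complete medium. Dead-cell protease release was read by bis-AAF-R110 fluorescence (Ex/Em 485/520). AC50 came from Hill fits, normalized to DMSO and 15 uM tetraoctylammonium bromide.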

[20] = Cell Viability - LYMP2-003 (AID 965; active = well fitted curve in the direction sought with a large enough effect; an effect the other way counts as inactive or inconclusive;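 also: potency is read from the fitted curve at half-maximal effect; cells exposed to compounds for 24 h before reading; nearly all actives have a fitted effect of over 50% in size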)
Method in brief: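 qHTS, human lymphoblastoid line, 2500 cells/well, complete medium. 24 h drug, 37 C. ATP-based luminescent readout; Hill-fit AC50.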

Sequence of Vitamin D3 receptor (Homo sapiens) (P11473 whole entry, looked up): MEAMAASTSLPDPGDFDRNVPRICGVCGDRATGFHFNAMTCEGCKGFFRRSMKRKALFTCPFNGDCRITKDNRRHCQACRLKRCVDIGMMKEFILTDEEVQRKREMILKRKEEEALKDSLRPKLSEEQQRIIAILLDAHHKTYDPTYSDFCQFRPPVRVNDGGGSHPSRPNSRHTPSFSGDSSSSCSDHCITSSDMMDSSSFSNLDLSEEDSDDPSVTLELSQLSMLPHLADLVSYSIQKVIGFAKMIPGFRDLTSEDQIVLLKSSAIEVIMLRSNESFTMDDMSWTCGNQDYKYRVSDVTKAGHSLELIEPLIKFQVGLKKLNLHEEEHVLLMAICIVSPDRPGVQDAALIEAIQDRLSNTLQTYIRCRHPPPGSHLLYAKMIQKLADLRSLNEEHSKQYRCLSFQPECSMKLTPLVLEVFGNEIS
Sequence of Cytochrome P450 3A4 (Homo sapiens) (P08684 whole entry, looked up): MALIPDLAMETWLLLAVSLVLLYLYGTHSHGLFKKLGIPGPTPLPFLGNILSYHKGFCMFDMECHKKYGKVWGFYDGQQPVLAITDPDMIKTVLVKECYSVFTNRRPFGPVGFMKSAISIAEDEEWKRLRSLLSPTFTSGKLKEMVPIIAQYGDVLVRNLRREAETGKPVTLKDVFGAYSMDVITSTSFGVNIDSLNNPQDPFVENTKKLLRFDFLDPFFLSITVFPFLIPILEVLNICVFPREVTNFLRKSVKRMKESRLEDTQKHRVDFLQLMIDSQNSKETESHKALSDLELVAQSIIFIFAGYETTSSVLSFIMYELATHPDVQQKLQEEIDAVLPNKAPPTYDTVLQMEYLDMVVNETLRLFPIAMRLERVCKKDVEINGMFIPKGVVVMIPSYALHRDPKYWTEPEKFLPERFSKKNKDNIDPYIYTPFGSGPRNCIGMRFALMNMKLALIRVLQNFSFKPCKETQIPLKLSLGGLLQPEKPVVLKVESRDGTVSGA
Sequence of DNA dC->dU-editing enzyme APOBEC-3G (Homo sapiens) (Q9HC16 whole entry, looked up): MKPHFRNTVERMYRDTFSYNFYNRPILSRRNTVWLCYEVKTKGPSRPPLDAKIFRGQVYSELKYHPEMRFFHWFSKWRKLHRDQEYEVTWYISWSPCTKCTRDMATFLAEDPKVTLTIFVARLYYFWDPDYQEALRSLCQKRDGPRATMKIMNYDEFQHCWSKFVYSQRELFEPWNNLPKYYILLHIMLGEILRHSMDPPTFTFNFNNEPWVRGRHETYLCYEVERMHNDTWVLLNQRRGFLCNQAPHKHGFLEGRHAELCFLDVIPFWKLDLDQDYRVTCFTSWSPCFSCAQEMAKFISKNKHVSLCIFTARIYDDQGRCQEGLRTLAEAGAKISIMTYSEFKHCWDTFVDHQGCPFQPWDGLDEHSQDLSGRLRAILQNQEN
Sequence of Glucocorticoid receptor (Homo sapiens) (P04150 whole entry, looked up): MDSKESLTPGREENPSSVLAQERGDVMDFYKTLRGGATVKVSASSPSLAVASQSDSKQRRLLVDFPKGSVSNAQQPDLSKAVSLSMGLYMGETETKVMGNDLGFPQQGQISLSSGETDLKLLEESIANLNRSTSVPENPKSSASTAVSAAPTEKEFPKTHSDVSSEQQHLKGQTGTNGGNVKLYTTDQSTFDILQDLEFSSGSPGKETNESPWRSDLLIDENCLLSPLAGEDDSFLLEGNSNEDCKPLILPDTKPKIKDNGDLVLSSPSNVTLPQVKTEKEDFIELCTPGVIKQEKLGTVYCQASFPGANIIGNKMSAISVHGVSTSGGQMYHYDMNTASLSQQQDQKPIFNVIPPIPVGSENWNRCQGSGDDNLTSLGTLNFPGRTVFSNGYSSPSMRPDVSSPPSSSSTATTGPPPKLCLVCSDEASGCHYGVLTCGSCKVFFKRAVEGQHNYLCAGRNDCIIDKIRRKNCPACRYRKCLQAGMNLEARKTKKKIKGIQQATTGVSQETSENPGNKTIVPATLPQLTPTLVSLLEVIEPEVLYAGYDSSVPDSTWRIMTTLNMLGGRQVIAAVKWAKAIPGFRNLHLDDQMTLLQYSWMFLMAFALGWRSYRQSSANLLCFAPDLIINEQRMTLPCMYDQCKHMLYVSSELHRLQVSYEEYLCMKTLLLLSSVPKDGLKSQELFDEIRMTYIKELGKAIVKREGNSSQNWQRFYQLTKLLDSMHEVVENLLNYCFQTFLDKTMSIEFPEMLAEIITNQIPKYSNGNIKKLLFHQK
Sequence of Peroxisome proliferator-activated receptor delta (Homo sapiens) (Q03181 whole entry, looked up): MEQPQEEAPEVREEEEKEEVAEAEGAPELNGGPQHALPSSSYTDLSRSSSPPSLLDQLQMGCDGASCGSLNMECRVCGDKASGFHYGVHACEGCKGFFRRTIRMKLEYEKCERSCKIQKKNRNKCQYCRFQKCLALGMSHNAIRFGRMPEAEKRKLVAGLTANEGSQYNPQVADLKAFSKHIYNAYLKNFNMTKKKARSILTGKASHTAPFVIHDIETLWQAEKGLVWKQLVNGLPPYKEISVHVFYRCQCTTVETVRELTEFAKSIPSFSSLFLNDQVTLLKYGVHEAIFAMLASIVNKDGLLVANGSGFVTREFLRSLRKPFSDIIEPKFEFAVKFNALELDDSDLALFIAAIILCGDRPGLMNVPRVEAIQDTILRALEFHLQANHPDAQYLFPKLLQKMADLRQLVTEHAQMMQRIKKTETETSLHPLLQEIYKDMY
Sequence of Bile acid receptor (Homo sapiens) (Q96RI1 whole entry, looked up): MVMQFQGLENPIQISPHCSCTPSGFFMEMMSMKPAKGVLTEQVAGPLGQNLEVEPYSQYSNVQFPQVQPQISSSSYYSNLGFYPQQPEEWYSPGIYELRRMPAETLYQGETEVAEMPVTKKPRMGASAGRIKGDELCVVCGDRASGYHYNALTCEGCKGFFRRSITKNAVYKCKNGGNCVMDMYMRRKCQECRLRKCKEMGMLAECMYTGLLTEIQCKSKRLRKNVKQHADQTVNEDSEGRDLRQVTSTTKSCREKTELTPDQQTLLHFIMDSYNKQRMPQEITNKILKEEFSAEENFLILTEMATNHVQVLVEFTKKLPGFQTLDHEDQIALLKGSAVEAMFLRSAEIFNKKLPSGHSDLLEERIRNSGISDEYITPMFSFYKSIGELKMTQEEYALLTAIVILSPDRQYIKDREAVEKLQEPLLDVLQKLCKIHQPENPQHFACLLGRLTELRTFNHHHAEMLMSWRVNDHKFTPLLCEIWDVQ
Sequence of Androgen receptor (Homo sapiens) (P10275 whole entry, looked up): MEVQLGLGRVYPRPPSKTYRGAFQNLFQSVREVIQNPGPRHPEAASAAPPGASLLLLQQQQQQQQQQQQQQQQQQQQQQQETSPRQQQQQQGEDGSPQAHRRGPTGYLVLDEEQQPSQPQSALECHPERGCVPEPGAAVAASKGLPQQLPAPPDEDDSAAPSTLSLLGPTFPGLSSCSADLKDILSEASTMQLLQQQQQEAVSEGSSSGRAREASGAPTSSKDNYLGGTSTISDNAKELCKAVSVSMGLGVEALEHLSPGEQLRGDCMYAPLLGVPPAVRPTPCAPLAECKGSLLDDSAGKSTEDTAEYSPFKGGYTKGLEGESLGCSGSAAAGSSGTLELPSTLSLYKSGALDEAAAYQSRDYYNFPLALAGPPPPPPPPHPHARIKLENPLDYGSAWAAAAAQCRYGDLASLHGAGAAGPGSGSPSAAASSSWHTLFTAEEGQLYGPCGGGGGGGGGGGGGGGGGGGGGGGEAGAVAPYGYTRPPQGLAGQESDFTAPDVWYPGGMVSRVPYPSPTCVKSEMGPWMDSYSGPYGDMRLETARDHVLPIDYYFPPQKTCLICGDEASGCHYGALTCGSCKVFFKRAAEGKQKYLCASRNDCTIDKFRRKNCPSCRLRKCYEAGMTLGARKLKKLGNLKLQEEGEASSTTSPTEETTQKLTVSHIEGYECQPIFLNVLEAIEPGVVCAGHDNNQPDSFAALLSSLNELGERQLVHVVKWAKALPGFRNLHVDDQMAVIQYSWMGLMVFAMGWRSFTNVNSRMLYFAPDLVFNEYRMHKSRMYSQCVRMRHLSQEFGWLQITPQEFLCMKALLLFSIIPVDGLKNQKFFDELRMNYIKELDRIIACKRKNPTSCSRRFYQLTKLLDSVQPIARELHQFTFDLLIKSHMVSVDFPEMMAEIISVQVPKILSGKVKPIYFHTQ

COC1=C[C@H]2[C@H]3Cc4ccc(OC)c(O)c4[C@@]2(CCN3C)CC1=O
inactive: Potency [1] | outcome [2]

CN1C[C@@H](CO)C=C2c3cccc4[nH]cc(c34)CC21 (some centres undefined)
inactive: outcome [2]

COc1ccc(CC2c3cc(OC)c(OC)cc3CCN2C)cc1OC (centres undefined)
inactive: Potency [3] | outcome [2]

Nc1ccc([N+](=O)[O-])cc1Cl
-7.96%: max response [11]
inactive: activation [4] -9.37% | Potency [5] | activation [6] -2.5% | activation [7] -4.74% | Potency [8] | Potency [9] | outcome [10] | Potency [12] | activation [13] 0.235% | outcome [14]

Cc1cnc(C2=NC(C)(C(C)C)C(=O)N2)c(C(=O)O)c1 (centres undefined)
inactive: activation [4] -8.96% and 2.01% | Potency [15] | activation [7] 0.844% and 5.59% | Potency [9] | outcome [10] | Potency [12]
-18.8% and -4.8%: max response [11]

CCCC1COC(Cn2cncn2)(c2ccc(Cl)cc2Cl)O1 (centres undefined)
1.7%: max response [11]
active: Potency [12] 54.5 µM and 61.1 µM
inactive: activation [4] -7.53% and -11.8% | Potency [15] | Potency [5] | activation [6] 0.69% | activation [7] 4.96% and -1.29% | Potency [8] | Potency [9] | outcome [10] | activation [13] -0.905% and -2.64%

Cc1ccccc1C(=O)Nc1cccc(OC(C)C)c1
-12.9%: max response [11]
inactive: activation [4] -11.5% | Potency [8] | Potency [9] | Potency [12] | activation [13] 0.221%

O=C1NCCN1Cc1ccc(Cl)nc1
-6.75%: max response [11]
inactive: activation [4] 5.64% | Potency [15] | Potency [5] | Potency [8] | Potency [9] | Potency [12] | activation [13] -1.02% | outcome [14]

CCC[CH2][Sn]([CH2]CCC)[CH2]CCC
inactive: activation [6] 6.72% | activation [7] -13.3%

C=CC1(C)OC(=O)N(c2cc(Cl)cc(Cl)c2)C1=O (centres undefined)
inactive: Potency [5] | activation [6] -2.77% | activation [7] -11.4% | Potency [8] | Potency [9] | outcome [10] | activation [13] -0.261%

COP(=O)(OC)Oc1ccc([N+](=O)[O-])cc1
inactive: activation [6] 5.22% | Potency [12] | outcome [14]

CCN(CC)c1nc(C)cc(OP(=S)(OC)OC)n1
26.8%: max response [11]
inactive: activation [7] 19.3% | Potency [8] | outcome [10] | activation [13] 0.586% | outcome [14]

Clc1ccc(C(Cl)(Cl)Cl)cc1
inactive: Potency [5] | activation [6] -1.93% | activation [7] 0.824% | Potency [8] | outcome [14]
-6.16%: max response [11]

C=CC(=O)OCC(CO)(COC(=O)C=C)COC(=O)C=C
inactive: Potency [1] | activation [6] 1.06% | outcome [10]
active: Potency [3] 7.94 µM | Potency [16] 3.16 µM | Potency [17] 3.98 µM | Potency [18] 3.16 µM | Potency [19] 7.94 µM | Potency [20] 3.98 µM | Potency [8] 22.4 µM and 20 µM | Potency [12] 24.3 µM

COCC(=O)N(c1c(C)cccc1C)[C@H](C)C(=O)OC
inactive: Potency [5] | activation [6] 0.109% | outcome [10] | Potency [12]
-8.28%: max response [11]

CN(C)c1nc(=O)n(C2CCCCC2)c(=O)n1C
inactive: Potency [5] | activation [6] -1.35% | outcome [10] | Potency [12] | outcome [14]
-8.9%: max response [11]

CC1CCCCC1NC(=O)Nc1ccccc1 (centres undefined)
active: Potency [12] 34.4 µM
inactive: Potency [5] | activation [6] 2% | activation [7] -3.51% | Potency [8] | Potency [9] | activation [13] -4.02%

CC(C)(C#N)N=NC(C)(C)C#N
-3.46%: max response [11]
inactive: activation [7] 6.88% | Potency [8] | Potency [9] | outcome [10] | Potency [12] | outcome [14]

O=[N+]([O-])c1ccc(Oc2ccc(C(F)(F)F)cc2[N+](=O)[O-])cc1
active: Potency [12] 48.6 µM
inactive: Potency [5] | activation [6] -1.37% | activation [7] -2.99% | Potency [8] | outcome [10] | outcome [14]

CN(C)P(=O)(N(C)C)N(C)C
inactive: Potency [5] | activation [6] 3.22% | Potency [9] | Potency [12] | outcome [14]
-16.8%: max response [11]

CC(C)C(=O)OCC(C)(C)C(OC(=O)C(C)C)C(C)C (centres undefined)
inactive: activation [7] -2.67% | Potency [8] | Potency [9] | outcome [10] | Potency [12] | activation [13] -2.62%

c1cc[n+]2c(c1)-c1cccc[n+]1CC2
inactive: activation [7] 1.75% | Potency [8] | Potency [9] | outcome [10]
-27.8%: max response [11]
active: Potency [12] 8.63 µM

COP(=S)(OC)Oc1nc(Cl)c(Cl)cc1Cl
inactive: Potency [5] | activation [7] 1.34% | Potency [8] | outcome [14]
active: Potency [12] 27.3 µM
